# Source: PubChem BioAssay (NCI)
# About 79,000 compounds went through this panel and 15% of them were active in at least one assay; those are over-represented in the sample as a whole. Values without a mark were called inactive. Activity calls are given as the source filed them. Rule as the data show it: active = growth inhibition above about 70%; inactive = the rest.
# Assay: NCI Yeast Anticancer Drug Screen. Data for the mgt1 strain (AID 153)
# Conditions: S. cerevisiae mgt1 mutant growth inhibition, stronger effect = higher value
# Description: Growth inhibition of yeast strains with defined genetic alterations is measured as a screen for potential anti-cancer activity. Selected strains with alterations in DNA damage repair or cell cycle control were exposed to compounds and growth inhibition was measured relative to vehicle treated controls. The strain used in this assay is mgt1
Structure (SMILES),growth inhibition (at 1.2 µM) [%],growth inhibition (at 3.7 µM) [%],growth inhibition (at 11.0 µM),growth inhibition (at 33.0 µM),growth inhibition (at 100.0 µM)
CC(O)CN1C(=O)c2cccc3cc([N+](=O)[O-])cc(c23)C1=O (stereo not given),-23,4,6%,15%,23%
S=c1[nH]nc(Cc2ccccc2)c(=S)[nH]1,23,47,83% (active),97% (active),97% (active)
Oc1ccc(Br)cc1C=Nc1cccc(C(F)(F)F)c1,-2,21,75% (active),96% (active),97% (active)
C=Cc1c(C)c(O)cc2c1-c1ccc(O)c(C)c1CC2,-18,-1,-3%,98% (active),99% (active)
CCN(CC)c1cccc(Nc2nc3ccccc3s2)c1,6,6,5%,7%,7%
CNC(=O)OCc1c(COC(=O)NC)c(C)n(-c2ccc(Cl)c(Cl)c2)c1C,-35,-40,-14%,98% (active),99% (active)
CCCCCCCCCC/C=C\CC(=O)O,-3,-2,-2%,28%,99% (active)
O=C(c1c(F)c(F)c(F)c(F)c1F)c1c(F)c(F)c(F)c(F)c1F,24,59,98% (active),99% (active),99% (active)
